Results published in PubChem BioAssay (NCATS).
Inconclusive results are not listed. Calls of active or inactive are those of the source. The call rests on the fitted dose curve; in most records, active means well fitted curve in the direction sought with a large enough effect; inconclusive means small, poorly fitted or top-dose-only effect, or another doubt; inactive means no such curve, though single readings can be large; an effect the other way counts as inactive or inconclusive.

What was measured:
[1] = target: Rap guanine nucleotide exchange factor 3 (Homo sapiens) (UniProt O95398); test: Confirmatory qHTS for agonist of cAMP-regulated guanine nucleotide exchange factor 3 (EPAC1) (AID 1645881);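 further: EPAC1 catalysed release of BODIPY-GDP from Rap1B seen as fluorescence loss; 100% = effect of cAMP agonist control; nearly all actives have a fitted effect of over 75% in size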
Rap guanine nucleotide exchange factor 3 (Homo sapiens), sequence (O95398 whole entry, looked up): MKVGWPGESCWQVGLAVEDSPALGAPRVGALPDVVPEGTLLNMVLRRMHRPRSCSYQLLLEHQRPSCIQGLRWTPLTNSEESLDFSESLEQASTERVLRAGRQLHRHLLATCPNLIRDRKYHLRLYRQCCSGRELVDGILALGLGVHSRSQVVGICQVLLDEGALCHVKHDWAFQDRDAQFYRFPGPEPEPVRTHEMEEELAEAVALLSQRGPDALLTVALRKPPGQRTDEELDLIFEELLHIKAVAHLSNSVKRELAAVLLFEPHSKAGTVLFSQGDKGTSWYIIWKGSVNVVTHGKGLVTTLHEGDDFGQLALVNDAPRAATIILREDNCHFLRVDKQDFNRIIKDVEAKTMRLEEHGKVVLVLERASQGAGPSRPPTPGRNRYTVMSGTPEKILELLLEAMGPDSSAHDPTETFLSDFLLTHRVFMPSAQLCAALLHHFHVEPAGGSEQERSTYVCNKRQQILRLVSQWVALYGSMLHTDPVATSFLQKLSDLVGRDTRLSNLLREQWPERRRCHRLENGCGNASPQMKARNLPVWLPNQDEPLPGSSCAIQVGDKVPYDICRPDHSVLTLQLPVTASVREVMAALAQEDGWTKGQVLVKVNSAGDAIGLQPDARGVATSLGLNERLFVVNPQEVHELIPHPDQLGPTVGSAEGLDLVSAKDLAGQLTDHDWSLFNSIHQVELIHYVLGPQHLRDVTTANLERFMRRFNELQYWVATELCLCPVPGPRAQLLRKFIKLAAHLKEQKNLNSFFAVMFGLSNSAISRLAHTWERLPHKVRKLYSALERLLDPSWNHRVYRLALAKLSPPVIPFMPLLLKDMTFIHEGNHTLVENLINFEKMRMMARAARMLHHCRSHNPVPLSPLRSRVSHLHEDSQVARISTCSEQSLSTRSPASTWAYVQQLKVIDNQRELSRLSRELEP

[2] = target: Rap guanine nucleotide exchange factor 4 (Homo sapiens) (UniProt Q8WZA2); test: Confirmatory qHTS for agonist of cAMP-regulated guanine nucleotide exchange factor 4 (EPAC2) (AID 1645884);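 further: nucleotide exchange releases bodipy-GDP from Rap1 and this lowers its fluorescence; on the % scale 0 is the no-effect control and ±100 the full control effect; nearly all actives have a fitted effect of over 65% in size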
Rap guanine nucleotide exchange factor 4 (Homo sapiens), sequence (Q8WZA2 whole entry, looked up): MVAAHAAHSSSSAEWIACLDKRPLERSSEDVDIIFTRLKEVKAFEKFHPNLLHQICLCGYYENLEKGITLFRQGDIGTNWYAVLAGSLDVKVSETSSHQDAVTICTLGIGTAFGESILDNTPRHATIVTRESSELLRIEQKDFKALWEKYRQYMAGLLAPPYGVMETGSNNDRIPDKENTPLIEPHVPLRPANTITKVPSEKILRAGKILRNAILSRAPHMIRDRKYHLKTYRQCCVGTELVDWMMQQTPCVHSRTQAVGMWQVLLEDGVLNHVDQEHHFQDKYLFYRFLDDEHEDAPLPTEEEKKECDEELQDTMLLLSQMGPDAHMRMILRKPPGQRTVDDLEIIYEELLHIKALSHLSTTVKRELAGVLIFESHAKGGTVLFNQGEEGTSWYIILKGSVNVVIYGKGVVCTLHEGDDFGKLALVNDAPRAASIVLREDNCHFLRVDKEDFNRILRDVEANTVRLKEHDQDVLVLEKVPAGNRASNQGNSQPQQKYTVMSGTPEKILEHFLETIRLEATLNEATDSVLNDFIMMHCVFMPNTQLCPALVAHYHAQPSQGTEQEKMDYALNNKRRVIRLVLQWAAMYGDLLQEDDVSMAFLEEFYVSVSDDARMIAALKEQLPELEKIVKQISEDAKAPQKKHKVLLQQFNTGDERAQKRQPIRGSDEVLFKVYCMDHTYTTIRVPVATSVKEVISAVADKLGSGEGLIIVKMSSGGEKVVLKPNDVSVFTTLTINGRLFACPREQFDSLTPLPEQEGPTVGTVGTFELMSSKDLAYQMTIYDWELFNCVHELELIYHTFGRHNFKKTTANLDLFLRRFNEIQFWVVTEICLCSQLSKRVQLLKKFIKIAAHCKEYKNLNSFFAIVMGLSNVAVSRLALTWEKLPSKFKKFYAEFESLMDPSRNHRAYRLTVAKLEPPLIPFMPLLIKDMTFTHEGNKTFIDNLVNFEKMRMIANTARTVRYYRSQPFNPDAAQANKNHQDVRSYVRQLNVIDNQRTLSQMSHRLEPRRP

[3] = target: Rap guanine nucleotide exchange factor 4 (Homo sapiens) (UniProt Q8WZA2); test: Confirmatory qHTS for antagonist of cAMP-regulated guanine nucleotide exchange factor 4 (EPAC2) (AID 1645885); further: nearly all actives have a fitted effect of over 25% in size; further: potency means the concentration at half of the fitted maximal effect; on activity change, negative = inhibition: on the % scale 0 is the no-effect control and ±100 the full control effect
[4] = target: Rap guanine nucleotide exchange factor 3 (Homo sapiens) (UniProt O95398); test: Counterscreen qHTS for antagonist of cAMP-regulated guanine nucleotide exchange factor 3 (EPAC1) (AID 1645888);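 further: fluorescence loss as bound BODIPY-GDP is released from Rap1B; % of control where 0% means no effect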
Procedure, shortened: (§1)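 Measured: fluorescence of BODIPY-GDP bound to Rap1B, which falls as exchange proceeds. Conditions include 50 uM competing GDP, 5 and 30 min reads, and a later cAMP challenge for antagonist detection.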

[5] = target: Rap guanine nucleotide exchange factor 3 (Homo sapiens) (UniProt O95398); test: Counterscreen qHTS for agonist of cAMP-regulated guanine nucleotide exchange factor 3 (EPAC1) (AID 1645889); further: nearly all actives have a fitted effect of over 40% in size; further: potency means the concentration at half of the fitted maximal effect; on activation: % of control where 0% means no effect
Procedure, shortened: as §1

Cc1ccc(N(Cc2cccs2)C(=O)c2ccc(Br)o2)cc1
inactive: Potency [1] | Potency [2] | Potency [3] | Potency [4]

CCc1nc2c(OCc3ccc(OC)cc3)cccn2c1N(C)C(=O)c1ccc(OC)cc1
inactive: Potency [1] | Potency [2] | Potency [3] | Potency [4]

O=C1CSC(c2cccc(Cl)c2Cl)N1c1ccccn1 (centres undefined)
inactive: Potency [1] | activation [2] 6.45% [at 17.1 µM, percent relative to cAMP agonist control] | Potency [3] | activity change, negative = inhibition [4] -6.53% [at 30.8 µM]

Fc1ccccc1C1CC(c2ccco2)=Nc2ccccc2S1 (centres undefined)
inactive: Potency [1] | activation [2] 8.88% [at 17.1 µM, percent relative to cAMP agonist control] | Potency [3] | activity change, negative = inhibition [4] -3.18% [at 30.8 µM]

CCOc1ccccc1NC(=O)CN1C(=O)COc2ccc(S(=O)(=O)NC3CCCC3)cc21
inactive: Potency [1] | Potency [2] | outcome [3] inactive [at 12.7 µM] | Potency [4]

Oc1c(Br)cc(Br)cc1CNc1cccc2cccnc12
active: Potency [3] 26.9 µM
inactive: Potency [1] | Potency [2] | Potency [4]

CCn1c2c(c3cc(Cl)ccc31)CCCC2=O
inactive: Potency [1] | Potency [2] | Potency [3] | Potency [4]

COc1ccc2ccc(C(C)(C(C)=O)C(=O)OC(C)C)cc2c1 (centres undefined)
inactive: Potency [1] | activation [2] 5.56% [at 17.1 µM, percent relative to cAMP agonist control] | Potency [3] | activity change, negative = inhibition [4] -29.5% [at 30.8 µM]

CCOC(=O)c1ccc(NC(=S)NNC(=O)C2(C)CC2(Cl)Cl)cc1 (centres undefined)
inactive: Potency [1] | Potency [2] | Potency [3] | Potency [4]

Nc1ccccc1C(=O)NNc1c2ccccc2nc2ccccc12
inactive: Potency [1] | Potency [2] | Potency [3] | Potency [4]

Cc1[nH]n(-c2ccccc2)c(=O)c1C=Nc1ccc(S(=O)(=O)N=C(N)N)cc1
inactive: Potency [1] | Potency [2] | Potency [3] | Potency [4]

CCC1=Nc2cc(C(=O)NCCCOC)ccc2Sc2ccc(Br)cc21
inactive: Potency [1] | Potency [2] | Potency [3] | Potency [4]

O=C(/C=C/c1ccco1)Nc1nc(-c2ccccn2)cs1
inactive: Potency [1] | Potency [2] | Potency [3] | Potency [4]

O=C(O)/C=C\C(=O)Nc1ccccc1C#Cc1ccc(Br)cc1
active: Potency [3] 1.35 µM
inactive: Potency [1] | Potency [2] | Potency [4]

Brc1cc2c(cc1CSc1ncccn1)OCO2
inactive: Potency [1] | activation [2] -6.54% [at 17.1 µM, percent relative to cAMP agonist control] | Potency [3] | activity change, negative = inhibition [4] -28.4% [at 30.8 µM]

CCOc1cc(/C=C2/NC(=O)NC2=O)cc(Br)c1OCc1ccc(C(=O)O)cc1
inactive: Potency [1] | activation [2] 4.12% [at 17.1 µM, percent relative to cAMP agonist control] | Potency [3] | activity change, negative = inhibition [4] -1.26% [at 30.8 µM]

Fc1ccc(/C=C2\CCCC3=C2Nc2ncnn2C3c2ccc(F)cc2)cc1 (centres undefined)
inactive: Potency [1] | activation [2] 4.94% [at 17.1 µM, percent relative to cAMP agonist control] | Potency [3] | activity change, negative = inhibition [4] -4.64% [at 30.8 µM]

CC(NS(=O)(=O)OCC(Cl)(Cl)Cl)c1ccc(Br)cc1 (centres undefined)
inactive: Potency [1] | Potency [2] | Potency [3] | Potency [4]

O=c1c2ccccc2nc(N/N=C/c2c(O)ccc3ccccc23)n1O
inactive: Potency [1] | Potency [2] | Potency [3] | Potency [4]

COc1cc2c(cc1OC)C(COc1cc(C)cc(C)c1)N(C(C)=O)CC2 (centres undefined)
inactive: Potency [1] | activation [2] -1.36% [at 17.1 µM, percent relative to cAMP agonist control] | Potency [3] | activity change, negative = inhibition [4] -10.1% [at 30.8 µM]

Oc1ccc(NCc2ccccc2OCc2ccccc2F)cc1
inactive: Potency [1] | Potency [2] | Potency [3] | Potency [4]

COc1cc2c(cc1OC)C(c1cccs1)N(C(=O)C(C)C)CC2 (centres undefined)
inactive: Potency [1] | Potency [2] | Potency [3] | Potency [4]

C[C@H](CO)N1C[C@H](C)[C@H](CN(C)Cc2cccc(O)c2)OCc2ccccc2-c2c(n(C)c3ccccc23)C1=O
inactive: Potency [1] | activation [2] 8.26% [at 17.1 µM, percent relative to cAMP agonist control] | Potency [3] | activity change, negative = inhibition [4] -3.58% [at 30.8 µM]

O=C(O)c1ccc(-c2nc(-c3ccc(Cl)cc3Cl)cs2)cc1
inactive: Potency [1] | activation [2] 10.1% [at 17.1 µM, percent relative to cAMP agonist control] | Potency [3] | activity change, negative = inhibition [4] -4.87% [at 30.8 µM]

COC(=O)c1ccc2nc(-c3ccc(F)cc3)c(Cc3ccc(C)cc3)n2c1
inactive: Potency [1] | activation [2] 1.87% [at 17.1 µM, percent relative to cAMP agonist control] | Potency [3] | activity change, negative = inhibition [4] -2.87% [at 30.8 µM]

COc1cccc(C(=O)Nc2nnc(-c3ccccc3)s2)c1OC
inactive: Potency [1] | Potency [2] | Potency [3] | Potency [4]

COc1ccc(CCNC(=O)CS(=O)(=O)Cc2nc(-c3ccc(C)cc3)oc2C)cc1OC
inactive: Potency [1] | activation [2] 2.98% [at 17.1 µM, percent relative to cAMP agonist control] | Potency [3] | activity change, negative = inhibition [4] -2.91% [at 30.8 µM]

CCOC(=O)c1cc2c(ccn2C)n1CC(=O)N1CCN(c2cccc(C(F)(F)F)c2)CC1
inactive: Potency [1] | activation [2] 0% [at 17.1 µM, percent relative to cAMP agonist control] | Potency [3] | activity change, negative = inhibition [4] 12.9% [at 30.8 µM]

CCOC(=O)c1ccc(-n2c(N)c(C(=O)OC)c3nc4ccccc4nc32)cc1
inactive: Potency [1] | Potency [2] | outcome [3] inactive [at 12.7 µM] | Potency [4]

O=C(CSc1nc(-c2ccc(F)cc2)nc2ccc(F)cc12)Nc1cccc(C(=O)O)c1
inactive: Potency [1] | Potency [2] | Potency [3] | Potency [4] | Potency [5]

O=[N+]([O-])c1ccc(NS(=O)(=O)c2ccc(Cl)c(Cl)c2)cc1
inactive: Potency [1] | Potency [2] | Potency [3] | Potency [4] | Potency [5]

CCOP(=O)(OCC)C(Cc1ccc(OC)c(OC)c1)N=C(c1ccccc1)c1ccccc1 (centres undefined)
inactive: Potency [1] | activation [2] 4.61% [at 17.1 µM, percent relative to cAMP agonist control] | Potency [3] | activity change, negative = inhibition [4] -11.3% [at 30.8 µM] | activation [5] 17.1% [at 30.8 µM]

Cc1ccc(CN(C(=O)COc2cc(C)c(Cl)c(C)c2)c2ccccn2)o1
inactive: Potency [1] | Potency [2] | Potency [3] | Potency [4] | Potency [5]

CCn1c(C(=O)N2CCc3ccccc3C2)cc2sccc21
active: Potency [3] 53.6 µM
inactive: Potency [1] | Potency [2] | Potency [4] | Potency [5]

COc1ccc(-n2c(C)cc(/C=C3\SC(=O)NC3=O)c2C)cc1
inactive: Potency [1] | Potency [2] | Potency [3] | Potency [4] | Potency [5]

Cc1ccc(S(=O)(=O)NC(=O)c2ccc(-c3ccc(C)c4ccccc34)o2)cc1
inactive: Potency [1] | Potency [2] | Potency [3] | Potency [4] | Potency [5]

O=C(c1ccc(O)c(Br)c1)c1cc(Br)ccc1O
inactive: Potency [1] | activation [2] 3.68% [at 17.1 µM, percent relative to cAMP agonist control] | Potency [3] | activity change, negative = inhibition [4] -2.96% [at 30.8 µM] | activation [5] 26.8% [at 30.8 µM]

CC(=O)c1ccc(OCc2nnn(CC(=O)NS(=O)(=O)c3ccc(C)cc3)c2-c2ccccc2)cc1
inactive: Potency [1] | activation [2] 1.38% [at 17.1 µM, percent relative to cAMP agonist control] | Potency [3] | activity change, negative = inhibition [4] -5.72% [at 30.8 µM]

Cc1cccc(NC(=O)COC(=O)c2c(-c3ccccc3)noc2C)c1
inactive: Potency [1] | activation [2] 4.55% [at 17.1 µM, percent relative to cAMP agonist control] | Potency [3] | activity change, negative = inhibition [4] -6.85% [at 30.8 µM] | activation [5] 24.2% [at 30.8 µM]

CC(C)c1ccc(C2=CC(c3cccc(Cl)c3)n3ncnc3N2)cc1 (centres undefined)
inactive: Potency [1] | Potency [2] | outcome [3] inactive [at 12.7 µM] | Potency [4] | Potency [5]

CC(C)(C)c1ccc(C(=O)NCC2CCCN2S(=O)(=O)c2ccccc2)cc1 (centres undefined)
inactive: Potency [1] | Potency [2] | Potency [3] | Potency [4] | Potency [5]

O=C(NNc1cc(N2CCOCC2)nc(N2CCOCC2)n1)c1ccc([N+](=O)[O-])cc1
inactive: Potency [1] | Potency [2] | Potency [3] | Potency [4] | Potency [5]

COc1ccc(N(CC(=O)NC2CCCCCCC2)S(=O)(=O)c2c(C)nn(C)c2C)cc1
inactive: Potency [1] | Potency [2] | Potency [3] | Potency [4] | Potency [5]

Cc1ccc(NC(=O)CC2S/C(=N/N=C3\CCCc4ccccc43)NC2=O)cc1 (centres undefined)
inactive: Potency [1] | activation [2] 0% [at 17.1 µM, percent relative to cAMP agonist control] | Potency [3] | activity change, negative = inhibition [4] -9.99% [at 30.8 µM]

Cc1ccc(-c2ccc(CN3C(CC(C)C)C(=O)N(Cc4cn(CCC5OCCO5)nn4)CCS3(=O)=O)cc2)cc1 (centres undefined)
inactive: Potency [1] | Potency [2] | Potency [3] | Potency [4] | Potency [5]

CCOc1cccc(-c2c(C(=O)N/N=C/c3cccs3)nnn2-c2nonc2N)c1
inactive: Potency [1] | activation [2] 2.81% [at 17.1 µM, percent relative to cAMP agonist control] | Potency [3] | activity change, negative = inhibition [4] 15% [at 30.8 µM]
active: Potency [5] 10 µM

CCCC(=O)OCCNc1cc(SCc2ccco2)c2nonc2c1[N+](=O)[O-]
inactive: Potency [1] | activation [2] 4.83% [at 17.1 µM, percent relative to cAMP agonist control] | Potency [3] | activity change, negative = inhibition [4] 14.3% [at 30.8 µM] | activation [5] 26.5% [at 30.8 µM]

N#C/C(=C/c1cccn1-c1cccc(C(=O)O)c1)c1ccc(F)cc1
inactive: Potency [1] | activation [2] -0.882% [at 17.1 µM, percent relative to cAMP agonist control] | Potency [3] | activity change, negative = inhibition [4] -6.54% [at 30.8 µM] | activation [5] 2.77% [at 30.8 µM]
